Source: PubChem BioAssay AID504847 (National Center for Advancing Translational Sciences (NCATS), 2011)
The whole screen tested about 400,000 compounds, of which about 3,700 (0.93%) were called active. Not shown: some 3% with an inconclusive outcome. This is one part of a sample in which actives are shown more often than they occur. The call rests on the fitted dose curve; in most records, active means well fitted inhibition curve with a large enough effect; inconclusive means small, poorly fitted or top-dose-only effect, or another doubt; inactive means no such curve, though single readings can be large or run the other way.

The molecules below were run against Vitamin D3 receptor (Homo sapiens) (UniProt P11473) (assay: Inhibitors of the vitamin D receptor (VDR): qHTS). Settings: VDR-SRC2-3 peptide fluorescence polarization, 2 h; max response, negative = inhibition: stronger effect = lower value.
How it was run: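 Measured by FP: displacement of SRC2-3 coactivator peptide from VDR by library compounds, following a two-hour ambient incubation.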
On the % scale 0 is the no-effect control and ±100 the full control effect; potency means the concentration at half of the fitted maximal effect.

Vitamin D3 receptor (Homo sapiens), sequence (P11473 whole entry, looked up): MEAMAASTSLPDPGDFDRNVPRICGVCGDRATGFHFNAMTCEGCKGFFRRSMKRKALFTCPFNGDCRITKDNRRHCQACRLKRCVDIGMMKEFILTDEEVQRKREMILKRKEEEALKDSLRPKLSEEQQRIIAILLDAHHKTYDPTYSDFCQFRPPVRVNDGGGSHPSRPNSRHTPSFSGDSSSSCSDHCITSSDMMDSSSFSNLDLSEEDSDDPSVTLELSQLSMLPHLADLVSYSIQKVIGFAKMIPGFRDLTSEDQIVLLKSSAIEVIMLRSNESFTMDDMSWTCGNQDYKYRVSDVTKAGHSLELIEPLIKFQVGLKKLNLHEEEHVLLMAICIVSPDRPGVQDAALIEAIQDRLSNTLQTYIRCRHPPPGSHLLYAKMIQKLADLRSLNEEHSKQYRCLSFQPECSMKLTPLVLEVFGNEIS

Max response, negative = inhibition, inactive:
Cc1cc(C)nc(NC(=O)/C=C/c2ccc(Cl)cc2)n1 -4.04%
COc1cccc(-c2n[nH]c3c2C(c2cccc(O)c2)N(C)C3=O)c1 (centres undefined) 9.73%
O=S(=O)(c1cccc(C(F)(F)F)c1)N1CCN(c2nc(-c3cccs3)nc3ccccc23)CC1 3.96%
COc1ccc(C(=O)c2oc3ccc(Br)cc3c2NC(C)=O)cc1 -3.63%
CCc1nnc(SCC(=O)Nc2cc(OC)ccc2OC)nc1CC 8.11%
COc1ccc(CC(=O)NCCc2sc3nc(-c4ccc(OC)cc4)nn3c2C)cc1 5.32%
Cc1ccc(-c2nnc3ccc(SCC(N)=O)nn23)cc1 -9.24%
OC[C@@H]1O[C@H](n2cnc3c(SCc4ccccc4)ncnc32)[C@H](O)[C@H]1O -14.3%
COc1ccc(Cn2c(=O)[nH]c3cc(C(=O)N4CCN(C(=O)c5ccco5)CC4)ccc3c2=O)cc1 -6.06%
CCOC(=O)c1cc2c(=O)n3ccccc3nc2n(CC2CCCO2)c1=NC(=O)c1ccccc1F (centres undefined) -16%
CC(C)(C)c1ccc(C(=O)Nc2ccc3c(c2)CCCN3C(=O)c2cccs2)cc1 -1.02%
Clc1cccc(-n2ncc3c(NCCc4ccccc4)ncnc32)c1 2.94%
O=C(C1CCCN(S(=O)(=O)c2cccc3nonc23)C1)N1CCN(c2ccccc2F)CC1 (centres undefined) -15.4%
Nc1scc[n+]1Cc1cccc2cccnc12 4.69%
COc1ccc(C2CC(=O)Nc3c2c(=O)nc2c(C)cccn32)cc1OC (centres undefined) 12.4%
COc1cc(C(=S)N2CCOCC2)cc(OC)c1OC(=O)c1cc([N+](=O)[O-])cc([N+](=O)[O-])c1 -18.9%
CSc1nc(Nc2ccc(F)cc2)cc(-c2ccccc2)n1 5.7%
c1ccc2c(CNn3cnnc3)cccc2c1 -17.7%
O=C(NCCc1ccc(Cl)cc1)c1ccc2c(c1)N(Cc1ccc(F)cc1)C(=O)CS2 -1.91%
Cc1cc(NC(=O)c2ccc(-c3ccc(Cl)cc3)o2)cc(-c2nc3ncccc3o2)c1O -16%
Cc1ccc(C2=C/C(=C\c3cccnc3)C(=O)O2)cc1 -0.781%
CC(NC(=O)c1cc2c(=O)n3ccccc3nc2n(C(C)C)c1=N)c1ccccc1 (centres undefined) -2.71%
CCc1cc2c(cc3c(=O)n(CC(=O)NCCc4ccc(OC)c(OC)c4)ncn32)s1 14.2%
CCOc1cc(C(=S)N2CCOCC2)ccc1OS(=O)(=O)c1ccc(Br)cc1 -11.5%
O=C1CC(c2ccccc2)CC2=C1C(c1ccco1)n1nc(C(F)(F)F)nc1N2 (centres undefined) -0.088%
Cc1ccc(OC(=O)CCC(=O)Nc2ccc(Br)cc2)cc1 4.03%
Cc1cc(NC(=O)CSc2ncc(C(=O)Nc3ccc(Cl)cc3)c(=O)n2C)no1 4.19%
O=S(=O)(Nc1cccc2cccnc12)c1cccc2cccnc12 -4.84%
CCn1c(SCC(=O)Nc2sc(C)c(C)c2C#N)nnc1C1CC1 1.75%
Cc1ccc(C(=O)Nc2c(C(=O)NC(C)(C)C)oc3ccccc23)cc1 12.7%
CN(C)c1cccc(C(=O)Nc2nc3ccc(S(=O)(=O)NC(C)(C)C)cc3s2)c1 8.63%
CCC(=O)N1N=C(c2ccc(OC)cc2)CC1c1cn(-c2ccccc2)nc1-c1cccs1 (centres undefined) -4.57%
O=C(OCc1cc(Cl)ccc1OC(F)F)c1cccnc1 3.25%
COc1ccccc1N1CCN(c2ncnc3sc(C)c(-c4ccccc4)c23)CC1 9.44%
CC(C)(C)NC(=O)NC(=O)COC(=O)C1c2ccccc2Oc2ccccc21 -16.6%
Cc1ccc(O)c(NC(=O)c2cc(-c3ccc(F)cc3)no2)c1 12%
O=C(c1ccc2c(=O)n(Cc3ccco3)c(=S)[nH]c2c1)N1CCCC1 -15.6%
Cc1cc(C)cc(-n2ccnc2SCC(=O)Nc2nc3ccccc3s2)c1 -5.28%
CCOC(=O)c1sc(NC(=O)/C=C/c2ccc(C(C)C)cc2)c(C(=O)OCC)c1C -21.4%
Cc1ccc(-c2nn(CC(C)(C)C)c3ncnc(N)c23)cc1 -0.691%
NC(=O)CSc1oc(-c2cccs2)nc1S(=O)(=O)c1ccccc1 2.03%
COc1ccc(CNc2nc(-c3ccc(Cl)cc3)nn2S(=O)(=O)c2ccc(C)cc2)cc1 -0.454%
Cc1ccc(-c2nc3cccc(C)n3c2Nc2ccc3c(c2)OCCO3)cc1 -25.9%
COc1ccc(CCNC(=O)c2ccc3c(c2)nc(C)n3-c2ccc(Br)cc2)cc1OC 12.9%
COc1ccc(CCNC(=O)c2cc3cccc4c3n2CC(C)S4)c(OC)c1OC (centres undefined) 4.11%
COc1cc(OC)c(NC(=O)Cc2ccc(-n3c(C)nc4cccnc43)cc2)cc1Cl 1.5%
O=C(NNC1CC(=O)N(c2cccc(Cl)c2)C1=O)c1cccnc1 (centres undefined) 4.73%
CCOC(=O)c1c(NC(=O)CSc2nnc(CNc3ccc(C)cc3C)o2)sc(C)c1C -11.8%
CN(c1ccccc1)S(=O)(=O)c1cc(C(=O)Nc2nc3ccccc3[nH]2)ccc1Cl 22.7%
Cc1cc(-c2ccc(C)c(S(=O)(=O)N3c4ccccc4CC3C)c2)on1 (centres undefined) 9.78%
CCNc1ncc2ncc(=O)n(CCc3ccccc3)c2n1 -21%
Cc1cccn2c(=O)c(/C=C(\C#N)C(N)=O)c(N3CCCCCC3)nc12 -6.66%
CC1(C)O[C@@H]2C[C@@H]3[C@H]4C[C@@H](F)C5=CC(=O)C=C[C@]5(C)[C@@]4(F)[C@@H](O)C[C@]3(C)[C@]2(C(=O)CO)O1 1.68%
COc1ccc(NC(=O)CSc2nc3ccccc3n2CC(=O)N2CCCCC2C)cc1 (centres undefined) -0.157%
CCCS(=O)(=O)N1CCC(CCOc2ccccc2)(C(=O)OCC)CC1 -9.73%
Cc1ccc(-n2cnc3cc(C(=O)NCCC4=CCCCC4)ccc32)cc1Cl -3.42%
O=C(c1ccc2c(c1)C(=O)N(c1ccc(Cl)cc1)C2=O)N1CCN(c2ccccn2)CC1 -2.28%
COc1cccc(N2CCN(S(=O)(=O)c3ccc4c(c3)CCCN4C(C)=O)CC2)c1 4.58%
Cc1cccc(C(=O)N2CCc3cc(CNC(=O)Cc4ccc(F)cc4)ccc32)c1 6.68%
O=C(Cn1ncc(N2CCCC2)c(Br)c1=O)c1ccc(Cl)cc1 -1.29%
Cc1cccc(CSc2nc3ccncc3n2CC(=O)N(C)C2CCCCC2)c1 -0.866%
CN(C)c1ccc(/C=N/NC(=O)C(O)c2ccc(Br)cc2)cc1 (centres undefined) 5.61%
O=C(c1ccco1)N1CCC2(CC1)CN(c1ncccn1)C2 -6.75%
CC(C)(C)c1ccc(S(=O)(=O)Nc2ccc(O)c(Sc3nc4ccccc4s3)c2)cc1 -10.5%
N#Cc1c(N)sc2c1CCN(C(=O)OCc1ccccc1)C2 -3.82%
O=C(Nc1ccc2ccccc2c1[N+](=O)[O-])c1ccccc1 -2.31%
Cc1ccc(Cn2cc(CCC(=O)NCc3ccc(OC(C)C)cc3)c3ccccc32)cc1 7.91%
Cc1ccccc1CSc1nc2c([nH]c3ccccc32)c(=O)n1C 2.18%
CCOC(=O)C1=NOC(Cn2cc(C(C)=O)c(=O)[nH]c2=O)C1 (centres undefined) 1.11%
CCCN1CCN(CCCNC(=O)c2cnn(-c3ccc(C)cc3)c2-n2cccc2)CC1 13.2%
Cc1ccc(Cl)cc1-n1ncc2c(N3CCC(C(N)=O)CC3)ncnc21 -9.07%

Potency, active:
Cc1ccc(C)c(NC(=S)NNC(=S)Nc2ccc(C(C)C)cc2)c1 35.5 µM
NC(=O)C1(C(N)=O)OC1c1ccc(Cl)cc1Cl (centres undefined) 14.1 µM
O=C(Cn1cnc2c(OCc3ccccc3)ncnc21)NCc1nc2ccccc2[nH]1 79.4 µM
O=C(Cn1nc(CNc2ccc(Cl)cc2)[n+]2c1CCCCC2)c1ccc(Cl)cc1 79.4 µM
Cc1ccc(-c2ccc(/C=N/NC(=O)CN3CCOCC3)o2)cc1[N+](=O)[O-] 2.51 µM
COc1ccc(N=C2C=CC(=O)O2)cc1 79.4 µM
CCOC(=O)c1c(NC(=O)C2(C)Cc3ccccc3C(=O)O2)sc2c1CCCC2 (centres undefined) 79.4 µM
Cc1ccc(-n2nc(-c3ccco3)cc2C(=O)NCc2cccnc2)cc1 70.8 µM
Nc1ccc2[nH]c(=S)sc2c1 28.2 µM
CCn1c(SC)nc(O)c(C(c2ccc(OC)c(O)c2)c2c(O)nc(SC)n(CC)c2=O)c1=O 35.5 µM
COCCNC(=O)Nc1ccc2nc(-c3ccco3)c(-c3ccco3)nc2c1 79.4 µM
C=C1C(=O)C23C(O)C1CCC2[C@]12COC3(O)C(O)C1C(C)(C)CC[C@H]2O (some centres undefined) 14.1 µM
COc1cc(C2CC(=O)N3CN(Cc4ccccc4)CSC3=C2C#N)ccc1OCc1ccccc1 (centres undefined) 22.4 µM
O=c1cc(CO)oc(C(Nc2cccc(C(F)(F)F)c2)c2ccccn2)c1O (centres undefined) 50.1 µM
O=C(c1cccnc1)N(c1cc2sc(=O)oc2c2ccccc12)S(=O)(=O)c1ccccc1 25.1 µM
CCOc1cc(C(=S)N2CCOCC2)ccc1O 79.4 µM
C=C(C(C)=O)C(O)c1ccc([N+](=O)[O-])cc1 (centres undefined) 50.1 µM
CC(=O)c1c(C)n(S(=O)(=O)c2ccc(Cl)cc2)c2ccc(NS(=O)(=O)c3ccc(Cl)cc3)cc12 79.4 µM
